In PubChem BioAssay (EPA / NIEHS):
Inconclusive results are not listed. Some structures have more than one record in an assay (separate samples or runs), and their calls can disagree. Activity calls are given as the source filed them. The calls were made as follows, unless noted: active = hit-call score of the fitted dose curve at least 0.9, where 1 is the maximum; inconclusive = response in the unintended direction; inactive = score below 0.9.

Legend:
[1] = target: Glucocorticoid receptor (Homo sapiens) (UniProt P04150); test: ATG_GR_TRANS: Attagene TRANS-FACTORIAL HepG2 Assay for human Glucocorticoid Receptor (GR) (AID 2282978); details: HepG2 Attagene TRANS GR reporter, mRNA transcription;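 also: activators score as hits since higher reporter transcript over DMSO is fitted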
How it was run: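 After 24 h incubation with test chemical, transfected HepG2 cells were lysed for RNA; reporter cDNA was amplified, FAM-labelled, HpaI-digested and sized on a capillary analyser. Signal gain relative to DMSO was scored.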

[2] = ATG_M_06_TRANS: Attagene TRANS-FACTORIAL HepG2 Assay for M06 Transcription Factor (Internal Marker) (AID 2282983); details: HepG2 Attagene TRANS M06 internal marker reporter;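 also: reporter transcript level by RT-PCR then capillary electrophoresis fluorescence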
How it was run: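 mRNA levels of a reporter transcript, quantified as FAM fluorescence on capillary electrophoresis, served as readout. HepG2 cells expressing exogenous GAL4-chimera reporter constructs were exposed for 24 h. Gain of signal over DMSO was evaluated.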

[3] = ATG_M_32_TRANS: Attagene TRANS-FACTORIAL HepG2 Assay for M32 Transcription Factor (Internal Marker) (AID 2282984); details: HepG2 Attagene TRANS M32 internal marker reporter;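 also: transcript level of a background control reporter unit measured by RT-PCR and capillary electrophoresis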
How it was run: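 Read-out: fluorescent reporter cDNA fragments resolved by capillary electrophoresis after RT-PCR of total RNA. Transfected HepG2 cells were exposed to chemical for 24 h. Activity scored in the positive direction relative to DMSO.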

[4] = target: Transcriptional activator Myb (Homo sapiens) (UniProt P10242); test: ATG_Myb_CIS: Attagene CIS-FACTORIAL HepG2 Assay for human Myeloblastosis (Myb) Proto-Oncogene Transcription Factor (AID 2282986; active = hit-call score of the fitted dose curve at least 0.9, where 1 is the maximum; inactive = score below 0.9); details: HepG2 Attagene CIS-FACTORIAL Myb reporter transcription; actives raise or lower the signal
How it was run: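 After 24 h of compound dosing, total RNA from transfected HepG2 cells is reverse-transcribed and the reporter sequences amplified, labeled and separated by capillary electrophoresis. Values come from bidirectional fitting against DMSO.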

[5] = target: Hepatocyte nuclear factor 4-alpha (Homo sapiens) (UniProt P41235); test: ATG_HNF4a_TRANS: Attagene TRANS-FACTORIAL HepG2 Assay for human Hepatocyte Nuclear Factor 4 alpha (HNF4a) (AID 2282982); details: HepG2 HNF4a transactivation reporter, mRNA readout
How it was run: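 Transient MRTU transfection of HepG2, 24 h dosing. Readout: reporter mRNA via RT-PCR + capillary electrophoresis, fluorescence; activity fit upward relative to DMSO control.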

[6] = target: Oxysterols receptor LXR-alpha (Homo sapiens) (UniProt Q13133); test: ATG_LXRa_TRANS: Attagene TRANS-FACTORIAL HepG2 Assay for human Liver X Receptor alpha (LXRa) (AID 2282980); details: HepG2 Attagene TRANS reporter, LXRa transactivation
How it was run: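 HepG2 cells transiently transfected with GAL4-UAS reporter units for chimeric NR-Gal4 proteins, exposed to chemicals for 24 h. Reporter mRNA quantified by RT-PCR and capillary electrophoresis; gain of signal fitted relative to DMSO.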

[7] = target: Oxysterols receptor LXR-beta (Homo sapiens) (UniProt P55055); test: ATG_LXRb_TRANS: Attagene TRANS-FACTORIAL HepG2 Assay for human Liver X Receptor beta (LXRb) (AID 2282981); details: HepG2 Attagene TRANS GAL4-LXRb reporter, mRNA
How it was run: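 Readout: fluorescent reporter mRNA fragments resolved by capillary electrophoresis after RT-PCR. System: transiently transfected human HepG2, exogenous LXRb-Gal4 chimera driving GAL4-UAS reporter, 24 h dosing. Activity fitted upward against DMSO baseline.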

[8] = target: Bile acid receptor (Homo sapiens) (UniProt Q96RI1); test: ATG_FXR_TRANS: Attagene TRANS-FACTORIAL HepG2 Assay for Farnesoid X Receptor (FXR) (AID 2282979); details: HepG2 Attagene TRANS FXR-GAL4 reporter transcription;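 also: hits raise reporter mRNA above DMSO so AC50 marks FXR activation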
How it was run: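 HepG2 cells were transiently transfected with GAL4-UAS reporters driven by chimeric NR-Gal4 proteins and dosed for 24 h. Reporter mRNA was quantified by RT-PCR, fluorescent labelling, HpaI digestion and capillary electrophoresis, with gain of signal scored versus DMSO.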

[9] = target: Nuclear receptor subfamily 4 group A member 2 (Homo sapiens) (UniProt P43354); test: ATG_NURR1_TRANS: Attagene TRANS-FACTORIAL HepG2 Assay for human Nuclear Receptor Related Protein 1 (NURR1) (AID 2282985); details: HepG2 Attagene TRANS reporter, mRNA readout
How it was run: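 Read-out: reporter mRNA induction by RT-PCR plus capillary electrophoresis with fluorescence detection, after 24 h dosing of transfected HepG2 cells. Exogenous NR-Gal4 chimera activity drives GAL4-UAS reporter; activity fitted upward versus DMSO.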

Measured: AC50

Sequence of Oxysterols receptor LXR-beta (Homo sapiens) (P55055 whole entry, looked up, the tested form may be a part): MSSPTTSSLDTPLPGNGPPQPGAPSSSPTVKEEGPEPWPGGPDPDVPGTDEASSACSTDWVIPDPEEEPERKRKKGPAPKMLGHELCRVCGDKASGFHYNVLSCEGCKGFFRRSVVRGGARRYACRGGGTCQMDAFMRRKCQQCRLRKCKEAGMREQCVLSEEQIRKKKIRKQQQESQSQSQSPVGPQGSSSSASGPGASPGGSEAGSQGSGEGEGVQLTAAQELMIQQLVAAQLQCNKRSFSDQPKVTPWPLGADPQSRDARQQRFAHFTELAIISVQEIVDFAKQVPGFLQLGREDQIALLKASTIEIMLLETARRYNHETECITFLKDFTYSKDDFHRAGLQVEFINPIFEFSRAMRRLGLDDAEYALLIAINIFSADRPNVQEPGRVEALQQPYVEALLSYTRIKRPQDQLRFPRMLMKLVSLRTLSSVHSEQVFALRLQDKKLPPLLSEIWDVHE
Sequence of Nuclear receptor subfamily 4 group A member 2 (Homo sapiens) (P43354 whole entry, looked up, the tested form may be a part): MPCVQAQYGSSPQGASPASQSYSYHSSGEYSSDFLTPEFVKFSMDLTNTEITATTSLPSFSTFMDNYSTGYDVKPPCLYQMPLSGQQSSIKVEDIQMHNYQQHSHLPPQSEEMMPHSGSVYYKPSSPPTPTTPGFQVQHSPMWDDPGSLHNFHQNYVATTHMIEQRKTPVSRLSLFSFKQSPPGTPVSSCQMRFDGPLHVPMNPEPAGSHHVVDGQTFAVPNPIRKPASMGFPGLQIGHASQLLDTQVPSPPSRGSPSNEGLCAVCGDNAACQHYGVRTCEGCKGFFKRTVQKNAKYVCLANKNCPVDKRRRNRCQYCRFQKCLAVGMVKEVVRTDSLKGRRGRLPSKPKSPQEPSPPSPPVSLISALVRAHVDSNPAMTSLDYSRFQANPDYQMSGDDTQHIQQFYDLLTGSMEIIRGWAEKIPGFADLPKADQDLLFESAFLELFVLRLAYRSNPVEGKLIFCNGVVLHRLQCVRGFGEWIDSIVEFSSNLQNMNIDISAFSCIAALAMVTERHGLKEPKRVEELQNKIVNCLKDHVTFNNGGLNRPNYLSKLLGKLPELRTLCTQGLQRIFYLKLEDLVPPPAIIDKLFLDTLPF
Sequence of Transcriptional activator Myb (Homo sapiens) (P10242 whole entry, looked up): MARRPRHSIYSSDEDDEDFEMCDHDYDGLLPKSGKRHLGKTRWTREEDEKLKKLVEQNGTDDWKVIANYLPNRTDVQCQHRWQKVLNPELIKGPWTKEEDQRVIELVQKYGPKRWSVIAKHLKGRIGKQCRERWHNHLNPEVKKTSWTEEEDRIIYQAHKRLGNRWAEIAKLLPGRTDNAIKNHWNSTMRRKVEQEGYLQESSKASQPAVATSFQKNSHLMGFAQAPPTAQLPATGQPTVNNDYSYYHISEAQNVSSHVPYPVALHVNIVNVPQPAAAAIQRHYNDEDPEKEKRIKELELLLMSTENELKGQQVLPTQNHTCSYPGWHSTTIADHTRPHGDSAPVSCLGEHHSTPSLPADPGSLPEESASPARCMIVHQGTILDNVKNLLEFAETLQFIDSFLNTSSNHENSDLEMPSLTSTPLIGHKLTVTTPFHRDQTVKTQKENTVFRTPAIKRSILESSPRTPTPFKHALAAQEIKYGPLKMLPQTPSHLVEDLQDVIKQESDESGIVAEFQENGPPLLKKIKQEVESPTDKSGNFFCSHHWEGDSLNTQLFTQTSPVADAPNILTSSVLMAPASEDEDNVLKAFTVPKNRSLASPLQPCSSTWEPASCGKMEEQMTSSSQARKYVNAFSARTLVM
Sequence of Glucocorticoid receptor (Homo sapiens) (P04150 whole entry, looked up): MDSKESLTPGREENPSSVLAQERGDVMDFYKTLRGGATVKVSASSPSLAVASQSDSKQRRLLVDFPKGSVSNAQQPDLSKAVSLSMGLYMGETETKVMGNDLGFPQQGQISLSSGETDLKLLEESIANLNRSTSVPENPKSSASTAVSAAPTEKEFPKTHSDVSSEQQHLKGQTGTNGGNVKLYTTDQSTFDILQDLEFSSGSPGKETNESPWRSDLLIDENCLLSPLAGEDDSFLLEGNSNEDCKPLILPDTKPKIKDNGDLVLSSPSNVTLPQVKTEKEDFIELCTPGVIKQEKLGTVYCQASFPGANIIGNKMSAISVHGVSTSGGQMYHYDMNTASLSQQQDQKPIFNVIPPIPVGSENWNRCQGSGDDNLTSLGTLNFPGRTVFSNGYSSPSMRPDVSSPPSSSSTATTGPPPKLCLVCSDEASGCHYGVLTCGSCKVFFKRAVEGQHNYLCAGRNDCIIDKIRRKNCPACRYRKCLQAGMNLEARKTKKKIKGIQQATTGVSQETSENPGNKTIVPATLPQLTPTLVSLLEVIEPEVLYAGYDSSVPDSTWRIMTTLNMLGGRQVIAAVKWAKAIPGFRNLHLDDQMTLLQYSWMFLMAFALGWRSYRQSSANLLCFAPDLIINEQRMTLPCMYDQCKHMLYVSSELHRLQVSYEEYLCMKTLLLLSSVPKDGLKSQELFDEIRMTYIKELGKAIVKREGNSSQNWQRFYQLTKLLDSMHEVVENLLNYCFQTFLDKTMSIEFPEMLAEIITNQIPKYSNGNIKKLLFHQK
Sequence of Hepatocyte nuclear factor 4-alpha (Homo sapiens) (P41235 whole entry, looked up): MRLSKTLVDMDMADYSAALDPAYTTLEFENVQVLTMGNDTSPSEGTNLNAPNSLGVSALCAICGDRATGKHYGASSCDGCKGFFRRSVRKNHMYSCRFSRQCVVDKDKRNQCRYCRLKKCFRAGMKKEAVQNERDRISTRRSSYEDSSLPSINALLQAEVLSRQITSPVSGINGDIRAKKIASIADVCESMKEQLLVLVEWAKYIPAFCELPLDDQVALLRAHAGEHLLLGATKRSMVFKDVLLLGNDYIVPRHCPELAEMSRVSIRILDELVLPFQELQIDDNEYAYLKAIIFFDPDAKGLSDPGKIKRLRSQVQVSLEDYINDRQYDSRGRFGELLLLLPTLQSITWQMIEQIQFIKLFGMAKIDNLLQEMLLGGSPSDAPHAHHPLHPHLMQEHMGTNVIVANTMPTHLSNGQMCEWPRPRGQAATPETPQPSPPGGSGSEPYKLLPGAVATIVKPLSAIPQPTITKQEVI
Sequence of Oxysterols receptor LXR-alpha (Homo sapiens) (Q13133 whole entry, looked up, the tested form may be a part): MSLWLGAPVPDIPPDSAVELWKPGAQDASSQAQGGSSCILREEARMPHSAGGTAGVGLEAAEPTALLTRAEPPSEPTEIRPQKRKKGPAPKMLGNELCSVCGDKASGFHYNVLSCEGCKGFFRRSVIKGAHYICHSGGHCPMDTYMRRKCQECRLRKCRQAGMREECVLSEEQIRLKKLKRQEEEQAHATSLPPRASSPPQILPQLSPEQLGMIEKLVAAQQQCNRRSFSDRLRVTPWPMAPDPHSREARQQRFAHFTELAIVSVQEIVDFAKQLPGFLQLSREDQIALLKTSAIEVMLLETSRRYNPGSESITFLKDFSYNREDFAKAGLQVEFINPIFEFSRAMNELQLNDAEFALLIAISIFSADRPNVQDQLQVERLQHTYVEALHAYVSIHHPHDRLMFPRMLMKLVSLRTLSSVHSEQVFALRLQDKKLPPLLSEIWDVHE
Sequence of Bile acid receptor (Homo sapiens) (Q96RI1 whole entry, looked up, the tested form may be a part): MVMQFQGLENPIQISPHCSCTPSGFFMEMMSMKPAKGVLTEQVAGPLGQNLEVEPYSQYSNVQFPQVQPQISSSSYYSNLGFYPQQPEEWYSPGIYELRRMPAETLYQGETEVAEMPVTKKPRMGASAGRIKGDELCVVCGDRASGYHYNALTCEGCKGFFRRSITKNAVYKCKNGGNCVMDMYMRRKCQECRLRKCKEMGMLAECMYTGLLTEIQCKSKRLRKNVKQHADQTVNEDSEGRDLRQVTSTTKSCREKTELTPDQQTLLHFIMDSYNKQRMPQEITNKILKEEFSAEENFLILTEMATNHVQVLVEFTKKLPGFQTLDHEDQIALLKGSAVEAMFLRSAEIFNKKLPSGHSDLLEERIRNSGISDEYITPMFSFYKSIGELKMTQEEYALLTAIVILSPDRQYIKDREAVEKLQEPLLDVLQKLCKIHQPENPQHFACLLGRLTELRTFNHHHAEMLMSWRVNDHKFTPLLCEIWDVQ

O[Si](c1ccccc1)(c1ccccc1)c1ccccc1
inactive: [1] | [2] | [3] | [4]

COC(OC(C)=O)c1ccccc1 (configuration not stated)
inactive: [1] | [5] | [4]

CC(C)=CCCC(C)CCOC(=O)C(C)C (configuration not stated)
not listed: [7] | [8] | [9]
inactive: all other assays above

O=C(OCCOCCOCCOC(=O)c1ccccc1)c1ccccc1
not listed: [7] | [8] | [9]
inactive: all other assays above

OCC(F)(F)C(F)(F)C(F)(F)C(F)(F)C(F)(F)C(F)(F)F
inactive: [1] | [7] | [4]

O=C(C=Cc1ccccc1)OCC=Cc1ccccc1
inactive: [7] | [5] | [2] | [3] | [4]

COC(=O)C1CCC(C(=O)OC)CC1 (configuration not stated)
inactive: [8] | [3] | [9] | [4]

Cc1cccc(N(C)C)c1
inactive: [1] | [5] | [2] | [3] | [4]

CCCCCCC(C)OC(=O)CCCCC(=O)OC(C)CCCCCC (configuration not stated)
inactive: [7] | [5] | [4]

CO[Si](OC)(c1ccccc1)c1ccccc1
inactive: [1] | [5] | [3] | [4]

CNC(=S)NC
not listed: [1] | [3] | [6]
inactive: all other assays above

O=S(=O)(O)C(F)(F)C(F)(F)C(F)(F)C(F)(F)C(F)(F)C(F)(F)C(F)(F)F
inactive: [1] | [6] | [2] | [3] | [4]
active: [4] 160 µM

CCCCOCCOCCOC(=O)CCCCC(=O)OCCOCCOCCCC
not listed: [6] | [7] | [8]
inactive: all other assays above

O=P(O)(O)OCCC(F)(F)C(F)(F)C(F)(F)C(F)(F)C(F)(F)C(F)(F)F
inactive: [8] | [7] | [2] | [3] | [4]

FC(F)(F)C(F)(F)C(F)(F)C(F)(F)C(F)(F)C(F)(F)C(F)(F)I
inactive: [8] | [6] | [2] | [3] | [4]

COC(=O)CCC(F)(F)C(F)(F)C(F)(F)C(F)(F)F
inactive: [2] | [4]

NC(=O)C(F)(F)C(F)(F)C(F)(F)C(F)(F)F
inactive: [1] | [2] | [3] | [9] | [4]

CCC(=O)OCCc1ccccc1
inactive: [7] | [3] | [4]

O=S(=O)(O)c1ccc2ccccc2c1
inactive: [6] | [2] | [3] | [9] | [4]

CCCCCCOC(=O)c1ccccc1
inactive: [5] | [2] | [4]

CCCCCCS
inactive: [1] | [5] | [2] | [9] | [4]

CC(C)OC(=O)c1ccccc1C(=O)OC(C)C
inactive: [1] | [2] | [9] | [4]

FC(F)(F)C(F)(F)C(F)(F)C(F)(F)C(F)(F)C(F)(F)C(F)(F)C(F)(F)CCS
inactive: [8] | [6] | [3] | [4]

C=CC/C=C/C/C=C/C/C=C/C
inactive: [1] | [2] | [3] | [9] | [4]

FC(F)(F)C(F)(F)C(F)(F)C(F)(F)C(F)(F)C(F)(F)CC1CO1 (configuration not stated)
inactive: [1] | [6] | [3] | [4]

CCCCNc1ccccc1
inactive: [8] | [6] | [5] | [3] | [4]

Nc1ccc([N+](=O)[O-])cc1O
inactive: [6] | [2] | [3] | [4]

CC(C)(C)c1ccc(OC2CCCCC2O)cc1 (configuration not stated)
inactive: [8] | [6] | [7] | [4]

C=CC(=O)OCC(F)(F)C(F)(F)C(F)(F)C(F)(F)C(F)(F)C(F)(F)C(F)(F)F
inactive: [8] | [6] | [7] | [2] | [4]

N=C(N)C(F)(F)C(F)(F)C(F)(F)C(F)(F)C(F)(F)C(F)(F)C(F)(F)F
inactive: [8] | [2] | [3] | [9] | [4]

Nc1ccc(Oc2cccc(Oc3ccc(N)cc3)c2)cc1
inactive: [1] | [2] | [3]
active: [5] 160 µM | [4] 108 µM

C=CC(=O)OCC(F)(F)C(F)(F)C(F)(F)C(F)(F)COC(=O)C=C
active: [5] 240 µM
inactive: [6] | [7] | [2] | [3] | [4]

C(=C(c1ccccc1)c1ccccc1)c1ccccc1
inactive: [1] | [7] | [5] | [2] | [4]
active: [9] 26.4 µM
